Experimental data from the supplement of paper PMC6555819.

tested on: RXRa DBDmut IVT, anti-RXR (DBD mutation: RXRa K156A/R161A, NR concentration 90 nM); assay: PBM binding z-score (relative to random genomic background probes); higher = stronger binding; sequences stand for … in GC…GCGATTGACAGCGTAGAATGAAGG
In short: (§1)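 Scanned fluorescence from custom Agilent 4×180K protein-binding microarrays was regression-normalized. Binding z-scores use random background probes as reference. Ligand-free nuclear receptor dimers were incubated on the arrays for 1 h and detected with antibodies against each partner (one per run).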

Sequence	PBM binding z-score
CCTAGTTGGTCAAGGTCACGCACGCTATAGGTAC	1.94
GATACAGGGTCATCTAGAGGCCAGAGTATGGAAA	3.39
AGTCAAAGTTCACTAGGTTACGTAAGATTCAGCT	4.29
CCAGACAGGTGAAAGGTAACTCACTCTGGTACGC	0.0725
ATCTCTAGGTGAAAGTTCAGTGAATCCCGAGGAT	0.779
CAAACTAGGTCAAGGTCAAATTCGGTTTGTGCCA	3.1
CAAACTAGGTCACGAAAGGTCAAAATCGAATGAC	2.25
CCTACTGGGCCAAGGTCATTGACCAGTCAAAGCA	0.966
TTAACAAGGTGAAAGGTCGTTGATGCACGCCTTG	0.328
CCTGCTCGGTCAATGGTCAGCTAAAGCAGCTCGC	0.331
CGTCAAAGTTCAAGGTAATGTAACAGAAAGCAGC	4.23
CAAACTAGGTCAAAGGTCAAAGACGAGCCAACCA	2.8
CCTACTGGGCCATTGAGAGGTCATTGATCATATG	0.642
CCTGCTAGTTCATGGTCAGCTAATCTACAGTATG	2.43
TCTAGTTCGTCACGGAGGTCACACACGACGGGTA	2.51
AGAATGAGGTTAGCAAAGATCAGGGAAACGCTTG	0.105
TAGCCTAGGTCATTCAGGGGCTAGTATAGAAAGC	1.94
ACTCGGAGGACAAAGGTAAGAGCTACGCCAGTGA	0.376
TCATATAGGTAATCAGGTGAAAGTCCGTAAGTTA	1.52
CCTACTGGGCCAAAGGTCATTGACTCCAATGCTC	1.6

Sequence	PBM binding z-score
AAATGTAGGTTAAGGGTCATTCAGGTTGGTTCGC	2.32
GGAACTAGGGCAAAGTTGATAGCATCTGTCGACG	0.644
CAAACTAGGTCAAGGGGTCAAAGTCCGCTTCCCG	2.98
ATCGAAAGGTCGTGAGGTGAGTACACAGAAAGGC	1.6
CGAACTAGTTCAAGGACAGTGAATCTCCGCACGC	1.78
CCTGCTAGTTCAATGGTCAGCTAAAGCAGCTCGC	2.42
ATATGTAGGTTAGCGGGGGTCATTCAGACTAGGC	2.7
CGTCCAAGGTCAGCAGGTGAGTGAAAGCGACGTG	2.47
TAGCCTCGGTCATTGGGCCAGTATAGTACGCATC	-0.363
GCTAGTTGGTCAGTAAATGGTCACACACCGGTCG	0.286
AGACAAAGTTCAGGACGAGGTAACGTAAAGCACG	2.87
CGCACTAGGTCATTGACAGGACAGTGAATAGTAA	2.35
ATGGAAAGGTCGTGAGGTGAGTATACAGAAAGGC	1.52
ATATCTAGGTAAAAGTTCAGTGAATCCCGAGGAT	0.832
CCTACTGGGCCGAGGTCATTGATCAGTCAAAGCA	1.96
TTACCAAAGTGAAAGGTCGTTGATGCACGCCTTG	0.293
CCTAGTAGGTTATGGGGCATTCAGGCAACGGTGA	-0.581
AGTCAAAGTTCATCTGGGTAACGTAAGATATGCT	4.78
TCTTGTAGATCAAAGGTCAAGAAAGCCGAAGCCT	0.913

tested on: RXRa homodimer (NR concentration 180 nM); assay: as above
In short: as §1

Sequence	PBM binding z-score
CCTAGTTGGTCAAGGTCACGCACGCTATAGGTAC	5.65
GATACAGGGTCATCTAGAGGCCAGAGTATGGAAA	6.6
AGTCAAAGTTCACTAGGTTACGTAAGATTCAGCT	4.53
CCAGACAGGTGAAAGGTAACTCACTCTGGTACGC	2.37
ATCTCTAGGTGAAAGTTCAGTGAATCCCGAGGAT	2.74
CAAACTAGGTCAAGGTCAAATTCGGTTTGTGCCA	6.24
CAAACTAGGTCACGAAAGGTCAAAATCGAATGAC	8.44
CCTACTGGGCCAAGGTCATTGACCAGTCAAAGCA	4.1
TTAACAAGGTGAAAGGTCGTTGATGCACGCCTTG	6.17
CCTGCTCGGTCAATGGTCAGCTAAAGCAGCTCGC	0.053
CGTCAAAGTTCAAGGTAATGTAACAGAAAGCAGC	4.26
CAAACTAGGTCAAAGGTCAAAGACGAGCCAACCA	10.6
CCTACTGGGCCATTGAGAGGTCATTGATCATATG	3.13
CCTGCTAGTTCATGGTCAGCTAATCTACAGTATG	0.309
TCTAGTTCGTCACGGAGGTCACACACGACGGGTA	4.68
AGAATGAGGTTAGCAAAGATCAGGGAAACGCTTG	1.23
TAGCCTAGGTCATTCAGGGGCTAGTATAGAAAGC	2.89
ACTCGGAGGACAAAGGTAAGAGCTACGCCAGTGA	0.494
TCATATAGGTAATCAGGTGAAAGTCCGTAAGTTA	0.885
CCTACTGGGCCAAAGGTCATTGACTCCAATGCTC	6.03

Sequence	PBM binding z-score
AAATGTAGGTTAAGGGTCATTCAGGTTGGTTCGC	5.91
GGAACTAGGGCAAAGTTGATAGCATCTGTCGACG	0.592
CAAACTAGGTCAAGGGGTCAAAGTCCGCTTCCCG	8.47
ATCGAAAGGTCGTGAGGTGAGTACACAGAAAGGC	5.77
CGAACTAGTTCAAGGACAGTGAATCTCCGCACGC	0.544
CCTGCTAGTTCAATGGTCAGCTAAAGCAGCTCGC	0.154
ATATGTAGGTTAGCGGGGGTCATTCAGACTAGGC	6.22
CGTCCAAGGTCAGCAGGTGAGTGAAAGCGACGTG	3.87
TAGCCTCGGTCATTGGGCCAGTATAGTACGCATC	0.223
GCTAGTTGGTCAGTAAATGGTCACACACCGGTCG	0.551
AGACAAAGTTCAGGACGAGGTAACGTAAAGCACG	2.9
CGCACTAGGTCATTGACAGGACAGTGAATAGTAA	2.57
ATGGAAAGGTCGTGAGGTGAGTATACAGAAAGGC	5.97
ATATCTAGGTAAAAGTTCAGTGAATCCCGAGGAT	1.62
CCTACTGGGCCGAGGTCATTGATCAGTCAAAGCA	4.68
TTACCAAAGTGAAAGGTCGTTGATGCACGCCTTG	2.65
CCTAGTAGGTTATGGGGCATTCAGGCAACGGTGA	0.835
AGTCAAAGTTCATCTGGGTAACGTAAGATATGCT	4.42
TCTTGTAGATCAAAGGTCAAGAAAGCCGAAGCCT	7.17
